The results in this text go back to PubChem BioAssay (NCI).

Values joined by “and” are separate entries in the source; they are usually repeats but may differ in a detail not shown here. Equal values may be shown once. Compounds without any hit were thinned out: in the full panel of roughly 83,000, 20% have a hit.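 The test compound was applied at a single concentration to cells in 96-well plates for 48 hours, and percent growth was recorded.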 The source holds several records for some structures; these can differ, active in one and inactive in another. Active and inactive are the calls of the source. Rule for the calls: active = growth percent below 10; inactive = the rest.

For one assay, the system named is PC-3 prostate. The assay can be described thus: NCI-60 one-dose screen, 48 h (100 = growth as untreated, 0 = no growth, -100 = all killed). Conditions: 10 µM unless noted.
As for `OC(c1cc(-c2ccc(C(F)(F)F)cc2)nc(C(F)(F)F)c1)C1CCCCN1` (stereo unspecified), the growth was -29.2% (active) and -43.2% (active) and 17% (inactive). Same read-out and setting: in the case of `C/C(=N/NC(N)=S)c1ccc(C)cc1` it was 90.6% (inactive); in that of `N#Cc1c2ccccc2nc2ccccc12`, 91% (inactive); in that of `O=C1CSC(=S)N1Cc1cccnc1`, 85.1% (inactive). On the same count and under the same terms, in the case of `O=C(c1ccccc1)C(Br)[N+](=O)[O-]` (stereo unspecified) it was 89.4% (inactive). The same measure, in the same setting: next, `CC(/C=N/NC(N)=S)Cc1ccc(C(C)C)cc1` (stereo unspecified): 73.5% (inactive); `Oc1c(C(Nc2ccccc2)c2ccccc2)ccc2cccnc12` (stereo unspecified): 28.9% (inactive). As to `O=C(Cc1nc2cc(Cl)c(Cl)cc2nc1CC(=O)c1cccnc1)c1cccnc1`, the growth is 70.2% (inactive). Still for that read-out and setting: next, `COc1cccc2c1C(=O)c1c(O)c3c(c(O)c1C2=O)C[C@@](O)(C(=O)CO)C[C@@H]3OC1CC(OC(C)=O)C(OC(C)=O)C(C)O1` (stereo partly specified): 5.51% (active).

For the compound `O=[N+]([O-])c1ccc([I+]c2ccccc2)cc1`, the growth is 62.3% (inactive). With `O=[N+]([O-])CC(O)c1ccccc1` (stereo unspecified), the growth was 94.9% (inactive). Still for that read-out and setting: next, `CCCCCCCCCCCCNCCCc1ccccc1`: 78.9% (inactive); `CN=C(N)N/N=C(\C)c1ccc2c(c1)Cc1ccccc1-2`: -20.6% (active). Still for that read-out and setting: in the case of `CCN(CC)CCNc1ccc([N+](=O)[O-])c2sc3ccccc3c(=O)c12` it was 27.3% (inactive).

`O/N=C1\c2ccccc2-c2ccc(F)cc21`: the growth was 89.1% (inactive). Consider `COc1cc(NC(=O)C2=C(C)NC(C)=C(C(=O)Nc3cc(OC)c(Cl)cc3OC)C2c2cccc([N+](=O)[O-])c2)c(OC)cc1Cl`, for which the growth was 16.8% (inactive). Still for that read-out and setting: in the case of `CCN(CC)CCNC(Cc1ccccc1)c1ccc(OCc2ccccc2)cc1` (stereo unspecified) it was 56.8% (inactive); in that of `c1ccc(C2NCCNC2c2ccccc2)cc1` (stereo unspecified), 98.6% (inactive). Same read-out and setting: next, `COC(=O)Nc1nc2ccc(C3(c4ccc(F)cc4)OCCO3)cc2[nH]1`: 14.8% (inactive); `O=[N+]([O-])c1ccc(Oc2ccccc2Cl)c([N+](=O)[O-])c1`: 97.1% (inactive); `O=C(O)c1ccc2c(c1)C(=O)c1ccccc1C2=O`: 96.5% (inactive). Still for that read-out and setting: in the case of `C=C(C(N)=O)C(N)C(=O)O` (stereo unspecified) it was 103% (inactive); in that of `CCC[CH2][Sn]1([CH2]CCC)[O]C2C(CO)OC(n3ccc(N)nc3=O)C2[O]1` (stereo unspecified), -11.3% (active). For `COc1cc2c(c(OC)c1OC)-c1ccc(NCc3ccccc3)c(=O)cc1[C@@H](NC(C)=O)CC2`, the growth was 21.8% (inactive).

For `CCN1CCCC(Nc2cc(C)nc(/N=C(/N)Nc3ccc(Cl)c(Cl)c3)n2)C1` (stereo unspecified), the growth is 7.05% (active).

Consider `CN=C(N)N/N=C(\c1ccccc1)c1ccc(Br)cc1`, for which the growth was 12.6% (inactive).

As for `O=C(NOC(=O)c1ccccc1)c1ccccc1`, the growth is 90.2% (inactive).

For the compound `O=[n+]1c2ccccc2n([O-])c2cc(Cl)ccc21`, the growth is 50.2% (inactive). Same read-out and setting: next, `C(=N\Nc1ccc2ccccc2n1)/c1ccccn1`: 45.1% (inactive); `O=C(CCl)N1c2ccccc2Sc2c1ccc1ccccc21`: 70.6% (inactive). Same read-out and setting: next, `CC(C)c1ccc(Nc2n[nH]c(=S)s2)cc1`: 93.6% (inactive).

In another assay the test system is SK-MEL-5 melanoma. The description is as above. The note with it: 10 µM unless noted.
`Oc1ccc2ccccc2c1N=Nc1ccccn1`: the growth is 23.7% (inactive). On the same count and under the same terms, in the case of `OC(c1cc(-c2ccc(C(F)(F)F)cc2)nc(C(F)(F)F)c1)C1CCCCN1` (stereo unspecified) it was -91.6% (active) and -98.8% (active) and 6.65% (active). The same measure, in the same setting: in the case of `N#Cc1c2ccccc2nc2ccccc12` it was 94.8% (inactive). On the same count and under the same terms, in the case of `O=C1CSC(=S)N1Cc1cccnc1` it was 99.8% (inactive); in that of `O=C(c1ccccc1)C(Br)[N+](=O)[O-]` (stereo unspecified), 102% (inactive); in that of `Nc1cc(-c2ccccc2)ccc1O`, 118% (inactive).

As for `Oc1c(C(Nc2ccccc2)c2ccccc2)ccc2cccnc12` (stereo unspecified), the growth was 19.7% (inactive). The same measure, in the same setting: next, `O=C(Cc1nc2cc(Cl)c(Cl)cc2nc1CC(=O)c1cccnc1)c1cccnc1`: 81.7% (inactive); `COc1cccc2c1C(=O)c1c(O)c3c(c(O)c1C2=O)C[C@@](O)(C(=O)CO)C[C@@H]3OC1CC(OC(C)=O)C(OC(C)=O)C(C)O1` (stereo partly specified): -100% (active); `O=[N+]([O-])c1ccc([I+]c2ccccc2)cc1`: -29.5% (active).

Take `O=C1C=CC(=O)N1c1ccccc1`: the growth is 106% (inactive). The same measure, in the same setting: next, `O=[N+]([O-])CC(O)c1ccccc1` (stereo unspecified): 103% (inactive). On the same count and under the same terms, next, `CN=C(N)N/N=C(\C)c1ccc2c(c1)Cc1ccccc1-2`: -100% (active). On the same count and under the same terms, in the case of `CCN(CC)CCNc1ccc([N+](=O)[O-])c2sc3ccccc3c(=O)c12` it was 21.1% (inactive); in that of `O/N=C1\c2ccccc2-c2ccc(F)cc21`, 99.1% (inactive); in that of `COc1cc(NC(=O)C2=C(C)NC(C)=C(C(=O)Nc3cc(OC)c(Cl)cc3OC)C2c2cccc([N+](=O)[O-])c2)c(OC)cc1Cl`, -5.53% (active). As to `CCN(CC)CCNC(Cc1ccccc1)c1ccc(OCc2ccccc2)cc1` (stereo unspecified), the growth is 72.8% (inactive). Take `c1ccc(C2NCCNC2c2ccccc2)cc1` (stereo unspecified): the growth was 104% (inactive). Same read-out and setting: next, `COC(=O)Nc1nc2ccc(C3(c4ccc(F)cc4)OCCO3)cc2[nH]1`: 21.2% (inactive). On the same count and under the same terms, in the case of `O=[N+]([O-])c1ccc(Oc2ccccc2Cl)c([N+](=O)[O-])c1` it was 95.1% (inactive); in that of `O=C(O)c1ccc2c(c1)C(=O)c1ccccc1C2=O`, 97.5% (inactive).

On to `C=C(C(N)=O)C(N)C(=O)O` (stereo unspecified), for which the growth is 103% (inactive). Same read-out and setting: next, `CCC[CH2][Sn]1([CH2]CCC)[O]C2C(CO)OC(n3ccc(N)nc3=O)C2[O]1` (stereo unspecified): -72.1% (active); `COc1cc2c(c(OC)c1OC)-c1ccc(NCc3ccccc3)c(=O)cc1[C@@H](NC(C)=O)CC2`: -25% (active).

`CCN1CCCC(Nc2cc(C)nc(/N=C(/N)Nc3ccc(Cl)c(Cl)c3)n2)C1` (stereo unspecified): the growth is -97.6% (active).

With `CN=C(N)N/N=C(\c1ccccc1)c1ccc(Br)cc1`, the growth was -36.7% (active). For the compound `O=C(NOC(=O)c1ccccc1)c1ccccc1`, the growth was 105% (inactive). `C(=N\Nc1ccc2ccccc2n1)/c1ccccn1`: the growth is -10.8% (active).

With `O=C(CCl)N1c2ccccc2Sc2c1ccc1ccccc21`, the growth was 84.5% (inactive). As to `CC(C)c1ccc(Nc2n[nH]c(=S)s2)cc1`, the growth was 101% (inactive).
